According to PubChem BioAssay (NCI):
“And” between values parts separate entries of the source, which are not always exact repeats. Identical values can stand only once. The panel holds about 83,000 compounds, 20% with a hit somewhere; the sample as a whole holds those more often.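 Values shown are percent growth following 48 h exposure of cells in 96-well plates to a single concentration of compound; below 10 was considered active.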 The source made the active and inactive calls.

Legend:
Assay in all cases: NCI-60 one-dose screen, 48 h (100 = growth as untreated, 0 = no growth, -100 = all killed)
CAKI-1 renal = test system: CAKI-1 renal
A498 renal = test system: A498 renal
CCRF-CEM leukemia = test system: CCRF-CEM leukemia
MOLT-4 leukemia = test system: MOLT-4 leukemia
HCT-15 colon = test system: HCT-15 colon
HT29 colon = test system: HT29 colon
SNB-75 CNS = test system: SNB-75 CNS
SNB-19 CNS = test system: SNB-19 CNS
U251 CNS = test system: U251 CNS
PC-3 prostate = test system: PC-3 prostate
SK-MEL-5 melanoma = test system: SK-MEL-5 melanoma
UACC-62 melanoma = test system: UACC-62 melanoma
LOX IMVI melanoma = test system: LOX IMVI melanoma
SK-MEL-28 melanoma = test system: SK-MEL-28 melanoma
SK-MEL-2 melanoma = test system: SK-MEL-2 melanoma
EKVX NSCLC = test system: EKVX NSCLC
SN12C renal = test system: SN12C renal
UO-31 renal = test system: UO-31 renal
TK-10 renal = test system: TK-10 renal
ACHN renal = test system: ACHN renal

Measured: growth

CCc1ccccc1-n1c(N)c(C#N)c(-c2ccc(OC)c(OC)c2)c(C#N)c1=O
inactive: CAKI-1 renal; 10 µM 97.5% | CAKI-1 renal; 100 µM 50.3% | A498 renal; 10 µM 120% | A498 renal; 100 µM 42.6% | CCRF-CEM leukemia; 10 µM 112% | CCRF-CEM leukemia; 100 µM 101% | MOLT-4 leukemia; 10 µM 95.7% | MOLT-4 leukemia; 100 µM 111%

O=C(Oc1cccc(OC(=O)c2ccccc2)c1)c1ccccc1
9.09% (active) and 91.8% (inactive): PC-3 prostate; 10 µM unless noted
inactive: HCT-15 colon; 10 µM unless noted 73% and 102% | HT29 colon; 10 µM unless noted 79.9% and 102% | SNB-75 CNS; 10 µM unless noted 97.1% and 79.6% | SNB-19 CNS; 10 µM unless noted 111% and 98.9% | U251 CNS; 10 µM unless noted 80.4% and 101% | SK-MEL-5 melanoma; 10 µM unless noted 101% and 94.8% | UACC-62 melanoma; 10 µM unless noted 96.1% and 100% | LOX IMVI melanoma; 10 µM unless noted 78.3% and 87.9% | SK-MEL-28 melanoma; 10 µM unless noted 115% and 100% | SK-MEL-2 melanoma; 10 µM unless noted 93.2% | EKVX NSCLC; 10 µM unless noted 102% and 104% | SN12C renal; 10 µM unless noted 97.8% and 99.4% | UO-31 renal; 10 µM unless noted 50.4% and 90.9% | TK-10 renal; 10 µM unless noted 133% and 85.7% | ACHN renal; 10 µM unless noted 103% and 99.7% | CAKI-1 renal; 10 µM unless noted 102% and 96.7% | A498 renal; 10 µM unless noted 99.2% and 91.2% | CCRF-CEM leukemia; 10 µM unless noted 80.4% and 107% | MOLT-4 leukemia; 10 µM unless noted 85% and 91.3%

CC1(C)OB(c2ccc(Cn3cc(F)c(=O)[nH]c3=O)cc2)OC1(C)C
inactive: HCT-15 colon; 10 µM 101% | HCT-15 colon; 50 µM 68.1% | SNB-75 CNS; 10 µM 103% | SNB-75 CNS; 50 µM 38.3% | SNB-19 CNS; 10 µM 103% | SNB-19 CNS; 50 µM 70.6% | U251 CNS; 10 µM 105% | U251 CNS; 50 µM 82.6% | PC-3 prostate; 10 µM 101% | PC-3 prostate; 50 µM 55.4% | SK-MEL-5 melanoma; 10 µM 98.4% | SK-MEL-5 melanoma; 50 µM 38.8% | UACC-62 melanoma; 10 µM 89.8% | UACC-62 melanoma; 50 µM 29.1% | SK-MEL-28 melanoma; 10 µM unless noted 99.4% | EKVX NSCLC; 10 µM 106% | EKVX NSCLC; 50 µM 72.1% | SN12C renal; 10 µM 102% | SN12C renal; 50 µM 80.8% | UO-31 renal; 10 µM 87.3% | UO-31 renal; 50 µM 72.8% | TK-10 renal; 10 µM 102% | TK-10 renal; 50 µM 79.3% | ACHN renal; 10 µM 103% | ACHN renal; 50 µM 92.1% | CAKI-1 renal; 10 µM 85.7% | CAKI-1 renal; 50 µM 75.1% | A498 renal; 10 µM unless noted 25.6% [50 µM] | CCRF-CEM leukemia; 10 µM 112% | CCRF-CEM leukemia; 50 µM 37.7% | MOLT-4 leukemia; 10 µM 99.3% | MOLT-4 leukemia; 50 µM 54.7%

O=c1c2ccccc2nc2n1Cc1nc3ccccc3c(=O)n1C2
inactive: HCT-15 colon; 10 µM unless noted 90.9% and 108% | HT29 colon; 10 µM unless noted 111% and 103% | SNB-75 CNS; 10 µM unless noted 86.6% and 105% | SNB-19 CNS; 10 µM unless noted 102% and 91.9% | U251 CNS; 10 µM unless noted 105% and 108% | PC-3 prostate; 10 µM unless noted 98.6% and 107% | SK-MEL-5 melanoma; 10 µM unless noted 95.3% and 107% | UACC-62 melanoma; 10 µM unless noted 95.6% and 98.9% | LOX IMVI melanoma; 10 µM unless noted 96.1% and 97.6% | SK-MEL-28 melanoma; 10 µM unless noted 97.8% and 101% | SK-MEL-2 melanoma; 10 µM unless noted 103% and 119% | EKVX NSCLC; 10 µM unless noted 90.9% and 104% | SN12C renal; 10 µM unless noted 96.9% and 102% | UO-31 renal; 10 µM unless noted 81.2% and 92.6% | TK-10 renal; 10 µM unless noted 107% and 102% | ACHN renal; 10 µM unless noted 95.6% and 102% | CAKI-1 renal; 10 µM unless noted 93.5% | A498 renal; 10 µM unless noted 93.9% and 103% | CCRF-CEM leukemia; 10 µM unless noted 96.2% and 112% | MOLT-4 leukemia; 10 µM unless noted 99.4% and 30.7%

CCCCCCCCCCCCCCCc1ccc(Cl)c(O)c1Cl (tested in a mixture with another compound)
inactive: HCT-15 colon; 0.25 µM 76.6% | HCT-15 colon; 10 µM 109% | HT29 colon; 0.25 µM 43.1% | HT29 colon; 10 µM 88% | SNB-75 CNS; 0.25 µM 36.6% | SNB-75 CNS; 10 µM 94.2% | SNB-19 CNS; 0.25 µM 10.8% | SNB-19 CNS; 10 µM 111% | U251 CNS; 0.25 µM 13% | U251 CNS; 10 µM 92.9% | PC-3 prostate; 0.25 µM 59.5% | PC-3 prostate; 10 µM 90.4% | SK-MEL-5 melanoma; 10 µM unless noted 87.7% | UACC-62 melanoma; 10 µM unless noted 22.8% [0.25 µM] | LOX IMVI melanoma; 0.25 µM 19.4% | LOX IMVI melanoma; 10 µM 99.2% | SK-MEL-28 melanoma; 0.25 µM 51.3% | SK-MEL-28 melanoma; 10 µM 109% | SK-MEL-2 melanoma; 0.25 µM 57.4% | SK-MEL-2 melanoma; 10 µM 88.2% | EKVX NSCLC; 0.25 µM 79.8% | EKVX NSCLC; 10 µM 106% | SN12C renal; 0.25 µM 12.5% | SN12C renal; 10 µM 89.7% | UO-31 renal; 0.25 µM 63.4% | UO-31 renal; 10 µM 93.6% | TK-10 renal; 0.25 µM 68.9% | TK-10 renal; 10 µM 115% | ACHN renal; 0.25 µM 34% | ACHN renal; 10 µM 108% | CAKI-1 renal; 0.25 µM 32% | CAKI-1 renal; 10 µM 94.8% | A498 renal; 0.25 µM 43.5% | A498 renal; 10 µM 125% | CCRF-CEM leukemia; 0.25 µM 18.3% | CCRF-CEM leukemia; 10 µM 93% | MOLT-4 leukemia; 10 µM 104%
active: MOLT-4 leukemia; 0.25 µM 4.89%

COc1cc(Nc2nc3ccccc3nc2NS(=O)(=O)c2ccc(NC(=O)c3ccc(C)c(OC)c3)cc2)cc(OC)c1
52.7% (inactive) and 2.52% (active): LOX IMVI melanoma; 10 µM unless noted
54.1% (inactive) and -35.5% (active): TK-10 renal; 10 µM unless noted
32% (inactive) and -34.7% (active): SNB-75 CNS; 10 µM unless noted
37.5% (inactive) and 7.47% (active): MOLT-4 leukemia; 10 µM unless noted
53.7% (inactive) and 5.41% (active): HT29 colon; 10 µM unless noted
inactive: HCT-15 colon; 10 µM unless noted 60.3% and 13.4% | SNB-19 CNS; 10 µM unless noted 68.2% and 39.1% | U251 CNS; 10 µM unless noted 55.4% and 21.5% | PC-3 prostate; 10 µM unless noted 21.5% and 11.1% | SK-MEL-2 melanoma; 10 µM unless noted 45.7% | SN12C renal; 10 µM unless noted 49.1% and 14.8% | CCRF-CEM leukemia; 10 µM unless noted 20%
62.2% (inactive) and -11.6% (active): CAKI-1 renal; 10 µM unless noted
18.9% (inactive) and -44.3% (active): A498 renal; 10 µM unless noted
40.1% (inactive) and 8.65% (active): EKVX NSCLC; 10 µM unless noted
53.1% (inactive) and 1.39% (active): ACHN renal; 10 µM unless noted
56.4% (inactive) and -32.5% (active): UACC-62 melanoma; 10 µM unless noted
85.3% (inactive) and -25.7% (active): SK-MEL-5 melanoma; 10 µM unless noted
12.2% (inactive) and -20% (active): UO-31 renal; 10 µM unless noted
63.8% (inactive) and -17.5% (active): SK-MEL-28 melanoma; 10 µM unless noted

O=C=NC(c1ccccc1)(c1ccccc1)c1ccccc1
inactive: HCT-15 colon; 10 µM unless noted 102% | HT29 colon; 10 µM unless noted 99.9% | SNB-75 CNS; 10 µM unless noted 84.7% | SNB-19 CNS; 10 µM unless noted 107% | U251 CNS; 10 µM unless noted 99.4% | PC-3 prostate; 10 µM unless noted 102% | SK-MEL-5 melanoma; 10 µM unless noted 114% | UACC-62 melanoma; 10 µM unless noted 101% | LOX IMVI melanoma; 10 µM unless noted 102% | SK-MEL-28 melanoma; 10 µM unless noted 114% | SK-MEL-2 melanoma; 10 µM unless noted 118% | EKVX NSCLC; 10 µM unless noted 111% | SN12C renal; 10 µM unless noted 102% | UO-31 renal; 10 µM unless noted 71.9% | TK-10 renal; 10 µM unless noted 110% | ACHN renal; 10 µM unless noted 99.2% | CAKI-1 renal; 10 µM unless noted 91.7% | A498 renal; 10 µM unless noted 116% | CCRF-CEM leukemia; 10 µM unless noted 102% | MOLT-4 leukemia; 10 µM unless noted 92.2%

O=C(O)c1sccc1O
inactive: HCT-15 colon; 10 µM 81% | HCT-15 colon; 100 µM 31.5% | HT29 colon; 10 µM 105% | HT29 colon; 100 µM 30.2% | SNB-19 CNS; 10 µM 82.1% | SNB-19 CNS; 100 µM 34.8% | U251 CNS; 10 µM 76.6% | U251 CNS; 100 µM 15.9% | PC-3 prostate; 10 µM 49.3% | PC-3 prostate; 100 µM 23% | SK-MEL-5 melanoma; 10 µM 78.6% | UACC-62 melanoma; 10 µM 56.5% | LOX IMVI melanoma; 10 µM 80.3% | SK-MEL-28 melanoma; 10 µM 101% | SK-MEL-28 melanoma; 100 µM 28.3% | SK-MEL-2 melanoma; 10 µM 87.2% | EKVX NSCLC; 10 µM 81.3% | EKVX NSCLC; 100 µM 33.5% | SN12C renal; 10 µM 76.3% | SN12C renal; 100 µM 35.7% | UO-31 renal; 10 µM 48.1% | UO-31 renal; 100 µM 26.7% | TK-10 renal; 10 µM 133% | TK-10 renal; 100 µM 68.8% | ACHN renal; 10 µM unless noted 70.7% | A498 renal; 10 µM 89.1% | A498 renal; 100 µM 46.2% | CCRF-CEM leukemia; 10 µM 47.7% | CCRF-CEM leukemia; 100 µM 15.1% | MOLT-4 leukemia; 10 µM 46.1% | MOLT-4 leukemia; 100 µM 17.4%
active: SK-MEL-5 melanoma; 100 µM 7.35% | UACC-62 melanoma; 100 µM 0.233% | LOX IMVI melanoma; 100 µM 2.04% | SK-MEL-2 melanoma; 100 µM 8.51%
